Data from the OligoGym collection.

Tests used:
Assay in all cases: pooled miR-30 sensor sort-seq; sequence = guide strand
Details in all cases: shRNA
[1] = molecular target: TAF3
[2] = molecular target: TAF5
[3] = molecular target: TAF4
[4] = molecular target: TARBP2
[5] = molecular target: TAS1R2
[6] = molecular target: TAS2R31
[7] = molecular target: TBC1D10A
[8] = molecular target: TBC1D7
Also: reference of the scale not given here.

TTCTTGTTCGCACACTTGGGGC
sensor-assay potency score (higher = more potent) [1]: -1.41

TAATCGAACTGTATTATCCATT
sensor-assay potency score (higher = more potent) [2]: -0.885

TTTGTCGCGTGAACTGTCTGGG
sensor-assay potency score (higher = more potent) [3]: 0.638

TGCTGCAGCAGTAAAAACCGGA
sensor-assay potency score (higher = more potent) [4]: -0.386

TAGTATTCTTCATACATTGTGG
sensor-assay potency score (higher = more potent) [2]: -0.781

TAGACATACACCTACATAGTAA
sensor-assay potency score (higher = more potent) [3]: -0.674

TTCTCTCCTACTGAATTTCGTA
sensor-assay potency score (higher = more potent) [4]: -0.854

TTTCGTAGAGAATCCCAGGTGC
sensor-assay potency score (higher = more potent) [4]: 0.652

TTTGAGAAGGTCGTACACAGGC
sensor-assay potency score (higher = more potent) [4]: -0.0476

TTGAATCTGCAAAACCTCCAGC
sensor-assay potency score (higher = more potent) [2]: 0.0484

TAGACCGCAGAGTACACGCTGT
sensor-assay potency score (higher = more potent) [5]: -0.157

TTCTTGAGAAGACACAATGGGT
sensor-assay potency score (higher = more potent) [1]: -1.17

TTGCAGAGCCATGACACACAGT
sensor-assay potency score (higher = more potent) [4]: -0.909

TACATAACTTACTACATCTGGA
sensor-assay potency score (higher = more potent) [3]: -0.0503

ATTAATGTCATCATCGTCCCGA
sensor-assay potency score (higher = more potent) [3]: 0.127

TATTCTTGCACTTTCTTCTGAC
sensor-assay potency score (higher = more potent) [3]: 0.569

TAGGACTACAGATGGAACTGGG
sensor-assay potency score (higher = more potent) [4]: 0.0896

TTAATGTCATCATCGTCCCGAA
sensor-assay potency score (higher = more potent) [3]: -0.403

TATCTTATCCAACTTATCTGAA
sensor-assay potency score (higher = more potent) [2]: -0.846

TATCTTTATCTTTCTTGCCTTT
sensor-assay potency score (higher = more potent) [1]: -0.809

TTGCAGGTATAGCTCTGGCTGG
sensor-assay potency score (higher = more potent) [5]: -1.05

TAGGACCACTCGTTATTCGGGC
sensor-assay potency score (higher = more potent) [5]: -0.986

TTTTGTCCGTACAATCTCTTTC
sensor-assay potency score (higher = more potent) [6]: -0.469

TTGGGGGCTGAGTCCTTCGGGG
sensor-assay potency score (higher = more potent) [7]: -1.22

TAGAAGAGGATCATGTAGCACT
sensor-assay potency score (higher = more potent) [5]: -0.0652

ATCGCCTCCAGTTTCTCGCTGT
sensor-assay potency score (higher = more potent) [7]: -0.233

TCACAGAAGAACATGTCCCAGA
sensor-assay potency score (higher = more potent) [7]: -0.251

TTGCTCAGCAGGCATATGCATG
sensor-assay potency score (higher = more potent) [7]: -1.58

TCTCATAATATACTGAACGAAA
sensor-assay potency score (higher = more potent) [8]: -1.27

TTGTTGAGCATGTCCAGCCACT
sensor-assay potency score (higher = more potent) [7]: -1.14
